# From PubChem BioAssay AID463173 (ICCB-Longwood Screening Facility, Harvard Medical School, 2010)
# Screen size: about 52,000 compounds; about 4,300 (8.3%) were called active. Cut-off read from the data, not from the text of the source: active = survival mostly below about 52% (no sharp cut-off); inactive = mostly above about 56%. The entries come from a sample that favours actives as a whole.
# Test system: DeltatarO mutant
# Assay: growth inhibition of S. aureus wild type versus tarO mutant, primary screen, teichoic acid synthesis inhibitors, RN4220, OD600 (AID 463173)
# Conditions: OD600, 18 h, hits give low values, screened at 18.75 µg/mL (by protocol)
row,SMILES,survival
1,COc1ccccc1CNC(=O)CCn1c(=O)c2cccn2c2cccnc21,80% (inactive)
2,Cc1ccc(CNC(=O)C2CCN(c3nc4ccccc4n(C)c3=O)CC2)cc1,87% (inactive)
3,COc1cc(OC)cc(N2C(=O)CSC23C(=O)Nc2ccccc23)c1 (stereo not given),99% (inactive)
4,CC(=O)c1cccc(NC(=O)c2nc(-c3ccccc3)n(-c3cccc(Cl)c3)n2)c1,68% (inactive)
5,O=C1CC(c2cccc(O)c2)c2c(nc(SCc3ccccc3F)[nH]c2=O)N1 (stereo not given),106% (inactive)
6,O=c1oc2ccccc2c(O)c1CN1CCCCC1,25% (active)
7,CCOC(=O)c1c(NC(=O)COc2ccc(OC)cc2)sc(C(=O)N(CC)CC)c1C,3% (active)
8,Cc1cccc(C(=O)Nc2sc3c(c2C(=O)NCc2ccco2)CCCC3)c1,83% (inactive)
9,COc1ccc(N2CC(NC(=O)C3CC3)CC2=O)cc1OC (stereo not given),73% (inactive)
10,COc1ccc(S(=O)(=O)NC2(C(F)(F)F)NC(=O)N(CCc3ccccc3)C2=O)cc1 (stereo not given),99% (inactive)
11,Cc1cc(-c2nc3ncccc3o2)ccc1NC(=O)COc1ccc(C(C)(C)C)cc1,32% (active)
12,O=C(CCC1N=C2c3ccccc3N=C(SCc3ccc(Cl)cc3)N2C1=O)NCc1cccs1 (stereo not given),47% (active)
13,COc1cc(NC(=O)Cn2c(=O)n(CC3CCCO3)c(=O)c3cc(OC)c(OC)cc32)cc(OC)c1 (stereo not given),94% (inactive)
14,O=C(NCCn1cc(SCc2cccc(F)c2)c2ccccc21)c1cccc(C(F)(F)F)c1,35% (active)
15,Cc1ccc(NC(=O)c2ccc(NC(=O)N3CCSc4ncccc43)cc2)cc1Cl,109% (inactive)
16,CC1CCN(C(=O)Cn2c(=O)n(CCCCCC(=O)NCc3ccccc3Cl)c(=O)c3sccc32)CC1,69% (inactive)
17,COc1ccc(C)cc1NC(=O)CCNS(=O)(=O)c1cccc2nonc12,43% (active)
18,COc1ccc(N(C)C(=O)CCn2cnc3onc(-c4ccc(F)cc4)c3c2=O)c(OC)c1,92% (inactive)
19,COc1ccc(OC)c2sc(N3CCN(C(=O)C(C)(C)C)CC3)nc12,89% (inactive)
20,COc1cc2c(cc1OC)C(COc1ccc(F)cc1)N(C(=O)c1ccc(S(=O)(=O)N3CCCC3)cc1)CC2 (stereo not given),81% (inactive)

row,SMILES,survival
1,COc1ccc(-c2ccc(CCC(=O)O)n2CC(=O)Nc2cccc(Cl)c2C)cc1,46% (inactive)
2,CCOc1ccc(/C=C(\C#N)C(=O)NCc2ccco2)cc1OC,113% (inactive)
3,CNC(=O)COc1ccc(NC(=O)CCn2nc(-c3ccc(C)cc3)c3ccccc3c2=O)cc1,73% (inactive)
4,CC(C)NC(=O)C1CCN(S(C)(=O)=O)CC1,93% (inactive)
5,O=S(=O)(Nc1ccc(Cl)cc1)c1ccc(NS(=O)(=O)c2ccc3c(c2)OCCO3)cc1,38% (active)
6,Cc1nn(CCC(=O)NCc2ccc(Cl)cc2)c(=O)c2nn(-c3ccccc3)c(C)c12,0% (active)
7,CCN(c1ccc(C)cc1C)S(=O)(=O)c1nnc(NC(=O)CC(C)C)s1,75% (inactive)
8,Cc1ccc(Cn2c(CNC(=O)c3ccccc3Br)nc3cccnc32)cc1,120% (inactive)
9,CCc1ccc(NC(=O)C(=O)NCCc2sc(-c3ccc(OC)c(OC)c3)nc2C)cc1,78% (inactive)
10,CCOC(=O)C1CCCN(C(=O)c2cc3c(=O)n(C)c4ccccc4c3s2)C1 (stereo not given),44% (active)
11,Cc1ccc(NC(=O)C(C)n2nnc3sc4c(c3c2=O)CCCC4)cc1Cl (stereo not given),82% (inactive)
12,COc1cc2nc(NCCc3ccc(Cl)cc3)n3nc(-c4ccccc4)nc3c2cc1OC,51% (inactive)
13,CCOc1ccc(CCNC(=O)CCn2c(=O)c3cccn3c3cccnc32)cc1,89% (inactive)
14,COCCNC(=O)CCn1c(=O)[nH]c2cc(OC)c(OC)cc2c1=O,90% (inactive)
15,Cc1ccc(Cn2c(C(=O)O)c(CNCCc3cccs3)c3ccc(C)cc32)cc1,82% (inactive)
16,CCn1cc(S(=O)(=O)c2cccc(C)c2)c(=O)c2cc(F)c(N3CCN(c4ccccc4)CC3)cc21,84% (inactive)
17,COc1cccc(-n2nnc(-c3nc(-c4ccccc4F)no3)c2C)c1,84% (inactive)
18,Cc1ccc(CSc2nc(-c3ccc(C(C)(C)C)cc3)nc3cc(=O)[nH]n23)cc1,89% (inactive)
19,CCN1C(C(=O)c2ccccc2)=C(OC(=O)COc2ccccc2)c2ccccc2S1(=O)=O,41% (active)
20,CSc1ccc(CCNC(=O)c2ccc3c(c2)nc2n3CCC(C)C2)cc1 (stereo not given),83% (inactive)

row,SMILES,survival
1,COc1ccc(CCNC(=O)c2c(C)oc3nc(C)nc(N4CCOCC4)c23)cc1OC,102% (inactive)
2,COc1ccc(NC(=O)Cn2c(=O)n(CCC(=O)NCC3CCCO3)c(=O)c3cc(OC)c(OC)cc32)cc1 (stereo not given),72% (inactive)
3,COc1ccc(-c2cc(C(=O)NC(C)c3ccccc3)c3cc(C(C)C)ccc3n2)cc1 (stereo not given),101% (inactive)
4,COc1ccc(-c2cn3nc(N4CCCC(C(=O)Nc5cc(C)ccc5C)C4)sc3n2)cc1 (stereo not given),76% (inactive)
5,Cc1nc(-c2ccccc2)sc1-c1ccc(SCC(=O)Nc2ccccc2)nn1,24% (inactive)
6,CCOC(=O)c1cc2sccc2n1CC(=O)NC1CCC(C)CC1 (stereo not given),95% (inactive)
7,Fc1ccc(CNc2nc(-c3ccc(Cl)cc3)cc(C(F)(F)F)n2)cc1,12% (active)
8,O=C(NC1CCCCC1)/C(=N\O)c1ccccn1,97% (inactive)
9,CC(C)Sc1ncc(Cl)c(C(=O)Nc2nnc(C(C)C)s2)n1,69% (inactive)
10,Cc1ccc(NC(=O)CCNS(=O)(=O)c2cccs2)cc1F,63% (inactive)
11,COCCNC(=O)CSc1cn(CC(=O)N2CCCCCC2)c2ccccc12,73% (inactive)
12,O=c1oc2ccccc2c(N2CCN(c3ccccc3F)CC2)c1CN1CCCC1,89% (inactive)
13,O=C(c1cccs1)N1CCCc2cc(NS(=O)(=O)c3cc(F)ccc3F)ccc21,73% (inactive)
14,Cc1ccc(CNC(=O)c2ccc3c(c2)N(Cc2cccc(C)c2)C(=O)CS3)cc1,46% (active)
15,CCC(C(=O)Nc1cc(OC)ccc1OC)n1c(C)c2cnn(-c3ccccc3)c(=O)c2c1C (stereo not given),107% (inactive)
16,CCC(CC)C(=O)Nc1ccccc1C(=O)OCc1cc(=O)n2nc(C3CCCCC3)sc2n1,92% (inactive)
17,CC(=O)Nc1ccccc1OCc1cc(=O)n2c3c(sc2n1)CCCC3,120% (inactive)
18,CCCn1c2ccccc2c2cnn(CC(=O)NCCCN(Cc3ccccc3)C(C)C)c(=O)c21,88% (inactive)
19,CC(C)Cn1c(SCC(N)=O)nc2ccccc2c1=O,97% (inactive)
20,CCN(CC)S(=O)(=O)c1ccc(-c2nnc(SCC(=O)N3CCCC3)n2CC)cc1,103% (inactive)
